From PubChem BioAssay

Assay: E. coli acrAB mutant growth effects, primary screen, E. coli filamentation inducers, strain DRC39, OD650, 48 h (AID 1179);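 also: screen aims at cell division blockers that make cells filament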
Conditions: E. coli DRC39 delta-acrAB growth, higher = more signal, called active from +8 up or from −8 down

z-score, inactive:
CC(C)(C)OC(=O)CC[C@]1(C(=O)N2CCCCC2)COC(c2ccc(OCCCO)cc2)=N1 0.139
O=C1[C@@]23C=C(Br)[C@H](C[C@@H]2COC3)[C@@]12CO2 -0.0396
O=C1C[C@@](C(=O)NCc2ccccc2)(c2ccc([N+](=O)[O-])cc2)[C@@H](c2ccc(CO)cc2I)N1CC12CC3CC(CC(C3)C1)C2 0.348
O=C1C[C@@](C(=O)NCC(F)(F)F)(c2ccc([N+](=O)[O-])cc2)[C@@H](c2ccc(CO)cc2)N1CC12CC3CC(CC(C3)C1)C2 -0.684
CN1C(=O)C2C=CC(C(O)c3ccc(I)cc3)N(Nc3ccccc3)C2C1=O (stereo not given) -1.4
COc1cc(C(O)C2C=CC3C(=O)N(Cc4ccccc4)C(=O)C3N2n2cnnc2)cc(OC)c1OC (stereo not given) 0.759
C=C(COC)/C(=C/C[C@@H](OC(=O)c1ccncc1)c1ccccc1OCCO)c1cc(C(=O)OC)ccc1OC 0.32
CC(C)C[C@@H]1NC(=O)[C@@]23C(=O)N[C@@H](Cc4ccccc4)C2[C@H](C)[C@@]2(C)O[C@H]2C3/C=C/C/C=C\CNC(=O)[C@@H](C)NC1=O (stereo not given in full) 0.209
CCCNC(=O)[C@@]1(Sc2ccc(C)cc2)CC(=O)N(C(C)C)[C@@H]1c1ccc(CO)cc1I -0.202
CN1C(=O)C2C(C1=O)C1C=C(CCCO)C2C(c2cccs2)N1Cc1cc2c(cc1Br)OCO2 (stereo not given) -0.512
C=C(CCCC)/C(=C/C[C@H](OC(C)=O)c1ccc(OCCO)cc1)c1cc(C(=O)OC)ccc1OC 0.371
COC(=O)[C@@]1(Cc2ccc(OC)cc2)[C@H]2c3cc(C(=O)N4CCCC4)n(Cc4ccc(OC(F)(F)F)cc4)c3C[C@H]2CN1C(=O)c1ccccc1 0.513
CS(=O)(=O)CCOC(=O)C1=CC(CCCO)=CC(C2CC2)N(Cc2cccc(OC(F)(F)F)c2)C=C1C(=O)OCCS(C)(=O)=O (stereo not given) 0.241
COC(=O)C1=CC(CCCO)=CC(C)N(Cc2cccc(OC(F)(F)F)c2)C=C1C(=O)OC (stereo not given) 1.21
[N-]=[N+]=NCc1ccccc1[C@@H]1OC(c2ccc(OCCCO)cc2)=N[C@]1(Cc1ccccc1)C(=O)NCCN1CCOCC1 0.528
CC(C)C(=C=CC[C@@H](O)c1cccc(OCCO)c1)C[C@@H](O)c1ccccn1 -0.158
O=C(NCC(O)CO)[C@@]1(CCS(=O)(=O)c2ccccc2)COC(c2ccc(OCCCO)cc2)=N1 (stereo not given in full) -0.135
CCOC(=O)C1=C[C@@H](c2ccccc2)N(S(=O)(=O)c2ccc(C)cc2)[C@H]1c1ccccc1 -0.605
CC(C)OC(=O)CC(=O)CC(O)c1ccc([N+](=O)[O-])cc1 (stereo not given) 0.0547
COC(=O)C1N=C(c2ccc(OCCCO)cc2)N(c2ccccc2)O1 (stereo not given) -0.0518
NC(=O)NCC#Cc1ccc2c(c1)[C@]1(C(=O)N2)[C@H](C(=O)N2CCN(c3ncccn3)CC2)[C@H]2C(=O)O[C@H](c3ccccc3)[C@H](c3ccccc3)N2[C@@H]1c1ccc(OCCO)cc1 -0.114
[N-]=[N+]=Nc1ccccc1C[C@]1(C(=O)O)N=C(c2ccc(OCCCO)cc2)O[C@H]1c1ccccc1 -0.0225
C=C(/C(=C/C[C@@H](OC(C)=O)c1ccc(OCCO)cc1)c1cc(C(=O)OC)ccc1OC)C(C)C 0.0954
COc1ccc(NC(=O)O[C@H]2[C@@H]3OC(=O)[C@H](Cc4cccc(Br)c4)C/C=C/C[C@@H](Cc4cccc(Br)c4)C(=O)O[C@H]3[C@@H](OC)O[C@@H]2CO)cc1 0.855
[N-]=[N+]=NCc1ccccc1[C@H]1OC(c2ccc(OCCCO)cc2)=N[C@@]1(CCS(=O)(=O)c1ccccc1)C(=O)NCc1ccccc1 0.536
COc1cc(NN2C(C(O)C3CCCCC3)C=CC3C(=O)N(C)C(=O)C32)cc(OC)c1OC (stereo not given) -0.498
O=C1[C@@H]2[C@@H](CC(COc3ccccc3)=C3[C@@H](CCc4ccccc4)OB(O)C[C@@H]32)C(=O)N1Cc1ccccc1 -0.915
O=C1OCCC=C[C@H]2OC34C=CCN(c5ccc(Cl)cc5)C(=O)[C@H]3N(CCCCCCO)C(=O)[C@@H]4C12 (stereo not given in full) 1.74
CCOC(=O)C[C@H]1[C@H](OC(=O)c2ccccc2-c2ccccc2)[C@@H](NC(=O)c2ccc3ccccc3n2)c2cc(OCCCO)ccc2N1C(=O)c1ccccc1 -0.916
COC(=O)[C@@]1(Cc2ccc(OC)cc2)[C@H]2c3cc(C(=O)N4CCCC4)n(Cc4ccc(S(C)(=O)=O)cc4)c3C[C@H]2CN1C(=O)c1ccccc1 -0.113
C=C[C@@H](C)[C@@H](OC(=O)Nc1ccc(SC)cc1)c1ccc(OCCO)cc1 -0.504
NCCCCCNC(=O)[C@@H]1C[C@@H]2C(=O)N3CCC[C@H]3C(=O)N2[C@@H]1c1ccc(O)cc1 -0.107
O=C1OCCC/C=C\[C@H]2OC34C=CCN(c5ccc6ccccc6c5)C(=O)[C@H]3N(CCCO)C(=O)[C@@H]4C12 (stereo not given in full) -0.0547
CC(=O)NCCCC[C@@H]1NC(=O)[C@@H]2C[C@H](C(=O)NCCCCCCN)[C@H](c3cccc(OCCO)c3)N2C1=O 0.211
COCCOC(=O)N1C(=O)[C@@]2(c3cc(C#CCNC(N)=O)ccc31)[C@H](c1ccc(OCCO)cc1)N1[C@H](c3ccccc3)[C@H](c3ccccc3)OC(=O)[C@H]1[C@@H]2C(N)=O 0.384
